Screens deposited in PubChem BioAssay by National Center for Advancing Translational Sciences (NCATS).
DT40 TDP1 no CPT – qHTS for Inhibitors of human tyrosyl-DNA phosphodiesterase 1 (TDP1): qHTS in cells in absence of CPT. DT40 Tdp1-/- hTDP1 cells, no CPT, ATP luminescence, 48 h. Potency, µM (top dose mostly 46.2 µM), actives largely listed as inhibitors. 420,000 tested, 15% active. AID 686978, 2013; also: nearly all actives have a fitted effect of over 55% in size
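A cellular qHTS used chicken DT40 cells lacking endogenous Tdp1 but carrying stably transfected human TDP1. Compounds were applied without camptothecin, and cell growth kinetics were judged by ATP-dependent luminescence after ≥48 hr.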
HepG2 viability – qHTS for Inhibitors of TGF-b: Cytotox Counterscreen; HepG2 CAGA-GFP viability, ATP luminescence, 18 h; Potency, µM (doses to about 46.1 µM), hits mostly cytotoxic; 410,000 tested, 0.76% active; AID 588856, 2011
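CellTiter-Glo luminescence gave cytotoxicity after 18 hours at 37 degrees C. The cells were HepG2 CAGA-GFP in 1% FBS DMEM, stimulated with 500 pg/mL TGF-beta after compound addition. %Activity was normalised to no-cell wells (complete cell-killing) and DMSO (no toxicity), and curves were fitted and classified.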
IL1B secr inh – qHTS for Inhibitors of Inflammasome Signaling: IL-1-beta AlphaLISA Primary Screen; THP-1 LPS/ATP IL-1B secretion, AlphaLISA, 16 h; hits give low values; activity change, % at 57.5 µM; 360,000 tested, 4.7% active; AID 743279, 2014; in the data active = activity change below about -50%; inconclusive = mostly about -30% to -49%
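THP-1 cells pretreated 1 hr with compounds (up to 57.5 uM final), then stimulated with LPS (250 ng/mL final) plus ATP (1.25 mM final); secreted IL-1B measured by AlphaLISA after 16 hr, decreased signal indicating inhibition.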
TDP1 block – qHTS Assay for Inhibitors of Tyrosyl-DNA Phosphodiesterase (TDP1); Tyrosyl-DNA phosphodiesterase 1 (Homo sapiens), Q9NUW8; recombinant TDP1, AlphaScreen DNA substrate cleavage; Potency, µM (top dose mostly 130 µM), most hits filed as inhibitors; 350,000 tested, 0.28% active; AID 485290, 2010; also: nearly all actives have a fitted effect of over 40% in size
Target sequence (Q9NUW8 whole entry, looked up): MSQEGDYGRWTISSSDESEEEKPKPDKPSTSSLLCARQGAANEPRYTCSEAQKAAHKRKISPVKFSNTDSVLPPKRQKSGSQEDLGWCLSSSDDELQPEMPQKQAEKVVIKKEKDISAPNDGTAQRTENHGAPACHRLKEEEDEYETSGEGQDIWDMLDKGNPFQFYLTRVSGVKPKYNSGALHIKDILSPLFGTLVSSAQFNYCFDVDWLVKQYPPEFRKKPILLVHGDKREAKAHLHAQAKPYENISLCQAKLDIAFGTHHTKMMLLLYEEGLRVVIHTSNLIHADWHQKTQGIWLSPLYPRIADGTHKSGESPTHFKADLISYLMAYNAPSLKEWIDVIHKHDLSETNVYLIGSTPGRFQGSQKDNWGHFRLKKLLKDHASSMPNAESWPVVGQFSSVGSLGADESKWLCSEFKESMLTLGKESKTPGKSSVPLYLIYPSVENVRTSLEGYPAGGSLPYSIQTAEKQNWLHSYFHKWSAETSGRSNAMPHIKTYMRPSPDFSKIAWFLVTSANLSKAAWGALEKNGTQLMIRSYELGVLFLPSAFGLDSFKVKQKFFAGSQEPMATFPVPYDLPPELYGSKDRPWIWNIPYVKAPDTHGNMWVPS
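Enzyme-compound mixtures sat 15 min at room temperature, followed by a 5 min reaction with 15 nM final substrate and 10 min with AlphaScreen beads. Recombinant human Tdp1 was used at 1 nM final.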
TDP1 cell CPT – qHTS for Inhibitors of human tyrosyl-DNA phosphodiesterase 1 (TDP1): qHTS in cells in presence of CPT | chicken DT40 Tdp1-/-;hTDP1 cells + 20 nM CPT, ATP luminescence, 48 h | Potency, µM (series often up to 46.2 µM), hits mostly inhibitors | 420,000 tested, 12% active; also: nearly all actives have a fitted effect of over 55% in size
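Chicken DT40 Tdp1-/- cells complemented with human TDP1, 400 cells/well, exposed to compounds plus 20 nM camptothecin for at least 48 h at 37 C; viability read as ATP content by CellTiter-Glo luminescence.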
TGFb SMAD3 inh – qHTS for Inhibitors of TGF-b. HepG2 CAGA-GFP TGF-b/SMAD3 reporter, GFP fluorescence, 18 h; TGF-beta stimulated, 500 pg/mL final. Potency, µM (top dose mostly 46.1 µM), most hits filed as inhibitors. 410,000 tested, 1.2% active. AID 588855, 2011; also: nearly all actives have a fitted effect of over 65% in size
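HEPG2 CAGA-GFP reporter cells (1000/well, DMEM with 1% FBS) received compounds, then recombinant TGF-beta at 500 pg/mL final for 18 hours at 37 degrees C. Per-cell GFP summed per well was normalised to unstimulated and stimulated DMSO controls before curve fitting.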
Numbers stand for hits; - = inactive; ? = inconclusive; . = no result given; [ ] = another dose, or the depositor's remark. An excerpt weighted towards active compounds, which were near 18% of everything screened. Unless noted, calls follow the shape of the dose curve; as a rule, active = well fitted curve in the direction sought with a large enough effect; inconclusive = small, poorly fitted or top-dose-only effect, or another doubt; inactive = no such curve, though single readings can be large; an effect the other way counts as inactive or inconclusive.

SMILES | DT40 TDP1 no CPT | HepG2 viability | IL1B secr inh | TDP1 block | TDP1 cell CPT | TGFb SMAD3 inh
CNC(=O)Nc1ccc(S(N)(=O)=O)cc1 | - | - | - | - | - | -
O=C(Nc1ccccc1)c1ccc(N2CCN(c3ccccn3)CC2)c(S(=O)(=O)N2CCOCC2)c1 | - | - | - | - | - | -
COc1cc(C(=O)NNC(=O)C2CCC2)cc(OC)c1OC | - | - | - | - | - | -
NC1=C(Cl)C(=O)c2ccc(S(N)(=O)=O)cc2C1=O | 0.46µM | 0.56µM | -98 | . | 0.41µM | ?
C=C(C)CSc1nc2nc(C)cc(C)n2n1 | - | - | - | - | - | -
Cc1cc(C)cc(OCC(=O)Nc2nc3c(s2)CC(C(C)(C)C)CC3)c1 (stereo not given) | 23µM | - | . | - | 18µM | -
CCn1c(N2CCN(C(=O)C34CC5CC(CC(C5)C3)C4)CC2)nc2ccccc21 | 26µM | - | ? | - | 29µM | ?
N#CC(=Nc1ccccc1)c1ccccc1 | - | - | - | . | - | -
COc1ccc(C(c2nnnn2CCc2ccccc2)N2CCN(C)CC2)cc1OC (stereo not given) | - | - | - | - | - | -
Cc1ncc(CO)c(/C=N/NC(=S)Nc2ccc(C(C)C)cc2)c1O | 21µM | - | - | . | 15µM | -
COc1cccc(NC(=S)N2CCC(C(=O)c3ccc(F)cc3)CC2)c1 | ? | - | ? | . | ? | -
CCOC(=O)c1cnc2c(ccc3ccccc32)c1NCCN(C)C | ? | - | -58 | . | ? | -
COc1c2c(cc3oc(=O)c4c5ccc(O)cc5oc4c13)OC(C)(C)CC2 | 16.4µM | - | - | . | 16.4µM | -
CCOC(=O)c1ccccc1NC(=O)COC(=O)CCC(=O)c1ccccc1 | - | - | - | - | - | -
COc1cc(/C=C/C(=O)OC(C)C(=O)Nc2ccc(Cl)cn2)ccc1OC(F)F (stereo not given) | - | - | -51.9 | - | - | -
CCCCNC(=O)c1[nH]c2ccccc2c1Sc1ccc(C)cc1 | - | - | . | - | ? | -
CCC(=O)N1CCC(C)(C(=O)Nc2ccc3c(c2)OCCO3)C1 (stereo not given) | - | - | - | . | - | -
Cc1cc(OCC(=O)N(Cc2ccc(N(C)C)cc2)CC2CCCO2)ccc1Cl (stereo not given) | - | - | . | - | 23µM | ?
CCNc1nc(NCC)nc(N(C)/N=C/c2ccco2)n1 | - | - | - | . | - | -
Cc1nn(S(=O)(=O)c2cccc([N+](=O)[O-])c2)c(C)c1S(=O)(=O)N1CCOCC1 | - | - | - | - | - | -
COc1ccc(C2CC(c3ccccc3Cl)Nc3ncnn32)cc1OC (stereo not given) | ? | - | - | - | - | ?
CCN(c1ccccc1)S(=O)(=O)c1ccc(C(=O)N(C)Cc2cccs2)cc1 | 23.1µM | - | - | - | ? | -
COc1ccccc1C(=O)Nc1c(C(=O)N2CCN(c3ccc(F)cc3)CC2)oc2ccccc12 | - | - | . | - | - | -
O=C(c1ccc(NS(=O)(=O)c2ccc(F)cc2)cc1)N1CCCCC1 | ? | - | - | -[0.505 µM] | - | -
CC(C)CCn1c(=O)c2sccc2n2c(CCCC(=O)NC(C)c3ccccc3)nnc12 (stereo not given) | ? | - | . | - | - | -
O=C(COC(=O)COc1ccccc1F)NC1CC1 | - | - | - | - | - | -
Cc1sc(NC(=O)c2cccs2)nc1-c1ccccc1 | ? | - | ? | - | 23µM | -
CC1CCCCC1NC(=O)c1cccc(S(=O)(=O)N2CCN(Cc3ccccc3)CC2)c1 (stereo not given) | 21µM | - | - | - | 16µM | -
COc1ccc(N2CC(NC(=O)NCCC(C)C)CC2=O)cc1 (stereo not given) | - | - | -64.5 | - | ? | -
